Our source for the outcome and AC50 values is PubChem BioAssay (EPA / NIEHS).

In assay [1] the target is Nuclear respiratory factor 1 (Homo sapiens) (UniProt Q16656). Nature of the assay: ATG_NRF1_CIS: Attagene CIS-FACTORIAL HepG2 Assay for human Nuclear Respiratory Factor 1 (NRF1) Orphan Gene (AID 2282987). The following applies: HepG2 NRF1 cis-element reporter, Attagene multiplex; actives raise or lower the signal. An outline of the steps:
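Human hepatoma HepG2 cells carrying transfected promoter-regulated reporter units were incubated with test chemicals for 24 h. Reporter transcripts were measured by RT-PCR plus capillary electrophoresis, and endpoints derived by bidirectional fitting with DMSO as baseline.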

In assay [2] the target is Myc proto-oncogene protein (Homo sapiens) (UniProt P01106). Nature of the assay: ATG_Myc_CIS: Attagene CIS-FACTORIAL HepG2 Assay for human Myelocytomatosis (Myc) Proto-Oncogene Transcription Factor (AID 2282990). The following applies: HepG2, Attagene cis-reporter transcription factor activity; actives raise or lower the signal. An outline of the steps: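 Cells of the HepG2 human liver line bear multiple cis-driven reporter transcription units. Reporter mRNA after 24 h exposure is reverse-transcribed, amplified, labelled and resolved by capillary electrophoresis, with gain- or loss-of-signal fitting relative to DMSO.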

Assay [3] in a line: ATG_NF_kB_CIS: Attagene CIS-FACTORIAL HepG2 Assay for human Nuclear Factor Kappa B (NF-kB) (AID 2282991). The settings on record: HepG2 Attagene cis-factorial NF-kB reporter mRNA; actives raise or lower the signal. An outline of the steps:
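Multiplexed cis-reporter assay in transiently transfected HepG2. 24 h treatment; RNA isolated, RT-PCR, labelled fragments resolved by CE. DMSO baseline.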

Assay [4] can be described thus: ATG_NRF2_ARE_CIS: Attagene CIS-FACTORIAL HepG2 Assay for human Nuclear Factor Erythroid 2 Related Factor 2 (NFR2) response to Antioxidant Response Elements (ARE) (AID 2282992).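 As to AC50: reporter mRNA level measured by RT-PCR and capillary electrophoresis fluorescence.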 The settings on record: HepG2 Attagene ARE/NRF2 reporter, transcription factor activity; actives raise or lower the signal. The method in brief:
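Cis-factorial assay: transfected HepG2 reporter library, 24 h dosing, mRNA readout via RT-PCR/CE; DMSO-referenced bidirectional analysis.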

Assay [5] can be described thus: ATG_Oct_MLP_CIS: Attagene CIS-FACTORIAL HepG2 Assay for human Octamer-Binding Transcription Factor (Oct) (AID 2282993). The settings on record: HepG2 Attagene cis-factorial Oct reporter, mRNA; actives raise or lower the signal. An outline of the steps: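 HepG2 cells transiently transfected with cis-element-driven reporter transcription units (endogenous TF activity); 24 h compound exposure. Reporter mRNA quantified by RT-PCR, 6-FAM labelling, HpaI digestion and capillary electrophoresis; bidirectional fit versus DMSO baseline.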

The nature of assay [6]: BSK_3C_TissueFactor: BioMAP Diversity Plus: 3C Assay for Tissue Factor Biomarker Activity (AID 2282997). The following applies: BioMAP 3C HUVEC, tissue factor biomarker readout; actives raise or lower the signal. An outline of the steps:
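Human vascular primary cells (umbilical vein endothelium) received test chemical; Tissue Factor was determined by ELISA at 24 h, and both gain and loss of signal versus DMSO were fitted.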

Assay [7] is described as follows: BSK_3C_uPAR: BioMAP Diversity Plus: 3C Assay for Urokinase-type plasminogen activator receptor (uPAR) Biomarker Activity (AID 2282998). The settings on record: BioMAP 3C HUVEC, uPAR biomarker ELISA; actives raise or lower the signal. The method in brief:
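Primary human umbilical vein endothelial cells, 3C system; surface uPAR measured by ELISA 24 h after dosing. Cytotoxicity via SRB total protein in parallel cultures; bidirectional fit against DMSO.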

Assay [8] is described as follows: BSK_3C_VCAM1: BioMAP Diversity Plus: 3C Assay for Vascular cell adhesion molecule 1 (VCAM1) Biomarker Activity (AID 2282999). The settings on record: BioMAP 3C HUVEC, VCAM1 ELISA, cytokine-stimulated; actives raise or lower the signal. The method in brief: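 Endothelial cells from human umbilical vein are treated with test chemical. At 24 h, VCAM-1 is measured by ELISA, and responses in either direction are fitted relative to DMSO.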

Assay [9] is described as follows: BSK_4H_Eotaxin3: BioMAP Diversity Plus: 4H Assay for Eotaxin 3 Biomarker Activity (AID 2283000).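 As to outcome: CCL26 protein level quantified by ELISA in parallel with SRB cytotoxicity check.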 The following applies: primary human endothelial cells (HUVEC); actives raise or lower the signal. The method in brief:
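Readout is Eotaxin-3 (CCL26) level by ELISA in primary human umbilical vein endothelial cells harvested 24 h after chemical exposure; activity fitted in both directions against DMSO control.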

The target of assay [10] is human Peroxisome Proliferator-activated Receptor alpha (PPARa), PPARA (gene 5465) (UniProt Q07869). Nature of the assay: ATG_PPARa_TRANS: Attagene TRANS-FACTORIAL HepG2 Assay for human Peroxisome Proliferator-activated Receptor alpha (PPARa) (AID 2283001; active = hit-call score of the fitted dose curve at least 0.9, where 1 is the maximum). An outline of the steps:
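Read-out is fluorescence of reporter cDNA fragments resolved by capillary electrophoresis after RT-PCR. Human HepG2 liver cells carried transfected PPARa-Gal4 chimera and GAL4-UAS reporter units, treated 24 h; activity scored as increase over DMSO.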

Read-out in assay [11]: Intercellular Adhesion Molecule 1 (ICAM1), ICAM1 (gene 3383)
The experiment in a line: BSK_3C_ICAM1: BioMAP Diversity Plus: 3C Assay for Intercellular Adhesion Molecule 1 (ICAM1) Biomarker Activity (AID 2283003). The settings on record: primary human endothelial cells (HUVEC); actives raise or lower the signal. The method in brief: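 HUVEC primary cells stimulated under 3C conditions; ICAM1 measured by ELISA 24 h after compound dosing. Curves fitted bidirectionally against the DMSO baseline. Overt cytotoxicity checked by SRB staining of parallel cultures.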

Assay [12] deals with human Retinoic Acid Receptor beta (RARb), RARB (gene 5915) (UniProt P10826). Nature of the assay: ATG_RARb_TRANS: Attagene TRANS-FACTORIAL HepG2 Assay for human Retinoic Acid Receptor beta (AID 2283004; active = hit-call score of the fitted dose curve at least 0.9, where 1 is the maximum). The method in brief: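 Readout is reporter mRNA induction: RNA reverse-transcribed, PCR-amplified, FAM-labelled, HpaI-cut and resolved by capillary electrophoresis. Transiently transfected HepG2 cells carrying exogenous NR–Gal4 chimeras were dosed for 24 h; activity fitted upward relative to DMSO.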

The target of assay [13] is Retinoic acid receptor alpha (Homo sapiens) (UniProt P10276). The experiment in a line: ATG_RARa_TRANS: Attagene TRANS-FACTORIAL HepG2 Assay for human Retinoic Acid Receptor alpha (RARa) (AID 2283005; active = hit-call score of the fitted dose curve at least 0.9, where 1 is the maximum). The method in brief: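 Reporter transcripts, measured by RT-PCR with fluorescent labeling and capillary electrophoresis after 24 h dosing, reflect activity of an exogenous human RARa–GAL4 fusion in transiently transfected HepG2. Fitted for increase relative to DMSO.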

Assay [14] can be described thus: BSK_3C_Proliferation: Cell Proliferation Assessment in the BioMAP Diversity Plus: 3C Assay (AID 2283006).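 As to AC50: potency may reflect either rise or fall in cell number versus DMSO.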 The settings on record: primary human endothelial cells (HUVEC). The method in brief: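 Subconfluent HUVEC (3C system) cultured with chemical; relative cell number read at 48 h by sulforhodamine B total-protein staining (0.1% SRB after 10% TCA fixation, 560 nm). Bidirectional fit relative to DMSO.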

Assay [15] addresses Peroxisome proliferator-activated receptor gamma (Homo sapiens) (UniProt P37231). The experiment in a line: ATG_PPARg_TRANS: Attagene TRANS-FACTORIAL HepG2 Assay for human Peroxisome Proliferator-activated Receptor-gamma (PPARg) (AID 2283007; active = hit-call score of the fitted dose curve at least 0.9, where 1 is the maximum). An outline of the steps: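 Human hepatoma HepG2, transient MRTU transfection, 24 h treatment. mRNA reporter signal by RT-PCR plus capillary electrophoresis, fluorescence detection; fitted for increase over DMSO negative control.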

The target in assay [16] is Nuclear receptor subfamily 1 group I member 2 (Homo sapiens) (UniProt O75469). The experiment in a line: ATG_PXR_TRANS: Attagene TRANS-FACTORIAL HepG2 Assay for human Pregnane X Receptor (PXR) (AID 2283008; active = hit-call score of the fitted dose curve at least 0.9, where 1 is the maximum). The method in brief: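 Fluorescence intensity of FAM-labelled, HpaI-digested reporter amplicons, separated by capillary electrophoresis, quantifies induction. HepG2 cells with PXR-Gal4 trans-reporter system were exposed 24 h; DMSO defines baseline.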

Assay [17] deals with human Retinoic Acid Receptor gamma (RARg), RARG (gene 5916) (UniProt P13631). The experiment in a line: ATG_RARg_TRANS: Attagene TRANS-FACTORIAL HepG2 Assay for human Retinoic Acid Receptor gamma (RARg) (AID 2283009; active = hit-call score of the fitted dose curve at least 0.9, where 1 is the maximum). An outline of the steps:
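HepG2 transiently transfected with GAL4-UAS reporter units and chimeric NR-Gal4 constructs; 24 h compound exposure. Reporter mRNA quantified by RT-PCR, FAM labeling, HpaI digestion and capillary electrophoresis; gain-of-signal versus DMSO.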

The nature of assay [18]: ATG_NFI_CIS: Attagene CIS-FACTORIAL HepG2 Assay for human Nuclear Factor I (NFI) (AID 2282989). The settings on record: HepG2 cis-regulatory reporter, NFI response element transcription; actives raise or lower the signal. An outline of the steps: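 Endogenous TF activity in HepG2 cells transiently transfected with cis-element-driven multiplexed reporter units, read 24 h after dosing. Reporter mRNA quantified by RT-PCR, 6-FAM labelling, HpaI digestion and capillary electrophoresis; bidirectional fit versus DMSO.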

The target of assay [19] is Cellular tumor antigen p53 (Homo sapiens) (UniProt P04637). The experiment in a line: ATG_p53_CIS: Attagene CIS-FACTORIAL HepG2 Assay for human p53 Transcription Factor (AID 2282994). The settings on record: HepG2 p53 cis-element reporter, Attagene mRNA; actives raise or lower the signal. An outline of the steps:
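Using HepG2 hepatoma cells carrying cis-acting multiplexed reporters, mRNA induction is detected after a 24 h exposure. Gain- and loss-of-signal responses are fitted relative to DMSO-treated cells.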

The target in assay [20] is human Peroxisome Proliferator-activated Receptor delta (PPARd), PPARD (gene 5467) (UniProt Q03181). Nature of the assay: ATG_PPARd_TRANS: Attagene TRANS-FACTORIAL HepG2 Assay for human Peroxisome Proliferator-activated Receptor delta (PPARd) (AID 2283002; active = hit-call score of the fitted dose curve at least 0.9, where 1 is the maximum). An outline of the steps: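 Cell-based TRANS reporter: HepG2, transient MRTU transfection, 24 h exposure. Readout = reporter mRNA (RT-PCR/CE, 6-FAM). Gain-of-signal fit vs DMSO control.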

“And” between values parts separate entries of the source, which are not always exact repeats. Equal values may be shown once. Records with an inconclusive call do not appear. The source made the active and inactive calls. The calls were made as follows, unless noted: active = hit-call score of the fitted dose curve at least 0.9, where 1 is the maximum; inactive = score below 0.9.

Nuclear respiratory factor 1 (Homo sapiens), sequence (Q16656 whole entry, looked up): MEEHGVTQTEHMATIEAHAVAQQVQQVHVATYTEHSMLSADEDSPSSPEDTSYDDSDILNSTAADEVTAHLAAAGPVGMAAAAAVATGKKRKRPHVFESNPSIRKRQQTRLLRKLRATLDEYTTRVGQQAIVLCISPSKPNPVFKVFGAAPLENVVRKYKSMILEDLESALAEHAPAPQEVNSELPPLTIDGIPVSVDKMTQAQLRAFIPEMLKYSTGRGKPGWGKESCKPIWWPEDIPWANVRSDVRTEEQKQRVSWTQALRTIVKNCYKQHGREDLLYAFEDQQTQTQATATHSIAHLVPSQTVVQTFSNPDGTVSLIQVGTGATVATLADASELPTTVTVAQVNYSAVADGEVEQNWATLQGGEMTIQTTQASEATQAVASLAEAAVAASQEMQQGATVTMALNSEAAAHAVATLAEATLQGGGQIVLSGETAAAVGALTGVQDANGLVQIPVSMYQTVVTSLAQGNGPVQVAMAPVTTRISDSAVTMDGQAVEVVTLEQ
Nuclear receptor subfamily 1 group I member 2 (Homo sapiens), sequence (O75469 whole entry, looked up, the tested form may be a part): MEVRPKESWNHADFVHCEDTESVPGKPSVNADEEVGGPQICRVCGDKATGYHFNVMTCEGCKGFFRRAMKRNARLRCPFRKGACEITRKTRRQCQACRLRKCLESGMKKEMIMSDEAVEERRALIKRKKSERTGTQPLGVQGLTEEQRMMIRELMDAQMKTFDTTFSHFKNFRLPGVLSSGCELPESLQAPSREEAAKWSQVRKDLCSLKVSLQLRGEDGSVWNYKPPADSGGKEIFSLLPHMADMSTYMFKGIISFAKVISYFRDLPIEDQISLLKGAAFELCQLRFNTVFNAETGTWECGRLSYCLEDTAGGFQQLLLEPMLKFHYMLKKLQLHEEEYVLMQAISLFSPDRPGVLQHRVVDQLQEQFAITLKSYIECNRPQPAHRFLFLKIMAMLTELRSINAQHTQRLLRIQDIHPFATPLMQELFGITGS
human Peroxisome Proliferator-activated Receptor delta (PPARd), PPARD (gene 5467), sequence (Q03181 whole entry, looked up): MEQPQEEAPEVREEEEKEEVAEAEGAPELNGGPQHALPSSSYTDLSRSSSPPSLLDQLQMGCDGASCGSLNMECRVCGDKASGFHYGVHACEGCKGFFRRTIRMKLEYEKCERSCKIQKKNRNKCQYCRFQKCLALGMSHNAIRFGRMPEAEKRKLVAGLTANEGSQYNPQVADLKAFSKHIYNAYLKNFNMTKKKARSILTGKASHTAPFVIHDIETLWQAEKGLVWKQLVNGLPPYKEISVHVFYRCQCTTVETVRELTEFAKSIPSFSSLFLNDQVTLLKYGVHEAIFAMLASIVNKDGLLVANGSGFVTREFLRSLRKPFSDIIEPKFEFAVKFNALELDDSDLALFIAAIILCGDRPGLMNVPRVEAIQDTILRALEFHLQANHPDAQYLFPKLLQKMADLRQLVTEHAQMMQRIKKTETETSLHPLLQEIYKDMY
Peroxisome proliferator-activated receptor gamma (Homo sapiens), sequence (P37231 whole entry, looked up): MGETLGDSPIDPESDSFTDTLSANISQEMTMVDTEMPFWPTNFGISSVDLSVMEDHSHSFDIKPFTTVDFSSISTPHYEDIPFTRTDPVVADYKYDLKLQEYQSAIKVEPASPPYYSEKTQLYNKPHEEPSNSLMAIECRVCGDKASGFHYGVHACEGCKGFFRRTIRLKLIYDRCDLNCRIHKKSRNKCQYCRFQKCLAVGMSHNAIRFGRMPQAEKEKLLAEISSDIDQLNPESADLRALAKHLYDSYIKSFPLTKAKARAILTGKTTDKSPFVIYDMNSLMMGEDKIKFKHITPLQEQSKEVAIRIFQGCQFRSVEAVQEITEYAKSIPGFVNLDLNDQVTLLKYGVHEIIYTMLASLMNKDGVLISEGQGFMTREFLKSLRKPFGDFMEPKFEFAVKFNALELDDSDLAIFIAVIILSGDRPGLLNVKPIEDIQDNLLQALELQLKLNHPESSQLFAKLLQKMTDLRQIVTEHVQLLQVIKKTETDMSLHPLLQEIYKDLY
Cellular tumor antigen p53 (Homo sapiens), sequence (P04637 whole entry, looked up): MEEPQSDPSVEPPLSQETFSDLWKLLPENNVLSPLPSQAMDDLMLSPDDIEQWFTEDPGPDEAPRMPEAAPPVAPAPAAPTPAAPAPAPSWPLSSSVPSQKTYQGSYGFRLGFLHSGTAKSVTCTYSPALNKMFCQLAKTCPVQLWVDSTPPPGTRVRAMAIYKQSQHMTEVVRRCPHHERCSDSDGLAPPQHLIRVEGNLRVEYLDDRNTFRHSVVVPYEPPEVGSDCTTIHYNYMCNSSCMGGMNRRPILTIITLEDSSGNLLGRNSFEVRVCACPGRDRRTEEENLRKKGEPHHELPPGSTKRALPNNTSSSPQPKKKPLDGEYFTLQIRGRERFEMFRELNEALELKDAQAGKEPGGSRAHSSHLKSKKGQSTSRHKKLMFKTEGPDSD
Myc proto-oncogene protein (Homo sapiens), sequence (P01106 whole entry, looked up): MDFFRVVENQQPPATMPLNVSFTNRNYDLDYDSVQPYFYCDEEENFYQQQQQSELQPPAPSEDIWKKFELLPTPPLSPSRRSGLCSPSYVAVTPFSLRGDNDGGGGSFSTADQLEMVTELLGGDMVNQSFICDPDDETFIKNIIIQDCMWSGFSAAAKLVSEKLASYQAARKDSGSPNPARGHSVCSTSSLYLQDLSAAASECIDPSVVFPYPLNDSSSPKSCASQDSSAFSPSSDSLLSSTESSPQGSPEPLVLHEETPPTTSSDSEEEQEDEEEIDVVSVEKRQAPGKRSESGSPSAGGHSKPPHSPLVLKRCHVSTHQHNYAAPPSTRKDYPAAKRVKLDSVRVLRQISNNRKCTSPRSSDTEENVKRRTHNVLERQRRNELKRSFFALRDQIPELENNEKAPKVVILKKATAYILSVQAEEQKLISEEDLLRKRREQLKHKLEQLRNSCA
human Peroxisome Proliferator-activated Receptor alpha (PPARa), PPARA (gene 5465), sequence (Q07869 whole entry, looked up, the tested form may be a part): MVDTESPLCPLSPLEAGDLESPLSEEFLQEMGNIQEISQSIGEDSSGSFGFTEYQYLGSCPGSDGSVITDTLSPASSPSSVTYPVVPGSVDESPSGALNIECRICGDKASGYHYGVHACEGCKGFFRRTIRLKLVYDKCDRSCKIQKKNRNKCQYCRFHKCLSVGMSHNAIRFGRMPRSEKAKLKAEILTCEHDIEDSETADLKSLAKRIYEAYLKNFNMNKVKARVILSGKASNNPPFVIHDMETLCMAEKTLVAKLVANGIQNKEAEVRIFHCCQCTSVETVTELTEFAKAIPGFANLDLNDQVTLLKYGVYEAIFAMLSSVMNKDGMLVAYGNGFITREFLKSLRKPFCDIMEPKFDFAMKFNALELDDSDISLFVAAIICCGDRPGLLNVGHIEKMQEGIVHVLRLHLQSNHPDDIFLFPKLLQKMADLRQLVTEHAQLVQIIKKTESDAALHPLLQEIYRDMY
human Retinoic Acid Receptor gamma (RARg), RARG (gene 5916), sequence (P13631 whole entry, looked up, the tested form may be a part): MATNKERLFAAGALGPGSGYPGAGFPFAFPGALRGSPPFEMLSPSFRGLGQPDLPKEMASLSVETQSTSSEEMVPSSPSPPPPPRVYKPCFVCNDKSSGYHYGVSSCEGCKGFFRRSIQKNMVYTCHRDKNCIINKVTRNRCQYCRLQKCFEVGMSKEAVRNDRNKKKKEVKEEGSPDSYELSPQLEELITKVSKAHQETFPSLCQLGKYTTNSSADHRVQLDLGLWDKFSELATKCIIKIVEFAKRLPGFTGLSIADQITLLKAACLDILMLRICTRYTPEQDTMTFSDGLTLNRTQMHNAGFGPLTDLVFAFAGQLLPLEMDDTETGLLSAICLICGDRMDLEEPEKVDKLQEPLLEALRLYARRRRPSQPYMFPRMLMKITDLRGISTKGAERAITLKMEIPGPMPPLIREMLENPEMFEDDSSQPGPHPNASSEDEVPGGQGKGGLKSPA
human Retinoic Acid Receptor beta (RARb), RARB (gene 5915), sequence (P10826 whole entry, looked up, the tested form may be a part): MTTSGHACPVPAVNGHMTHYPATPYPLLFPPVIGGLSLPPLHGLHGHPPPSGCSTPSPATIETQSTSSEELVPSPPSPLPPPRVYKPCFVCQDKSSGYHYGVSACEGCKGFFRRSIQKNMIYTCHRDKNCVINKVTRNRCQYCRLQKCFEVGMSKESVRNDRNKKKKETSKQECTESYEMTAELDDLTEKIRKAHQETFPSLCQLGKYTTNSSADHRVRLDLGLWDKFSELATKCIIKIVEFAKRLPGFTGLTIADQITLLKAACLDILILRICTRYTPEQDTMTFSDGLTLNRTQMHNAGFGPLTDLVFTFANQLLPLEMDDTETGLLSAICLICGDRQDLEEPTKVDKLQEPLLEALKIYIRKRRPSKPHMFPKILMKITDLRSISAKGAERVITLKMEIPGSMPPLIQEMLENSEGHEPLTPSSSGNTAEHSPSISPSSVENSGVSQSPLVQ
Retinoic acid receptor alpha (Homo sapiens), sequence (P10276 whole entry, looked up, the tested form may be a part): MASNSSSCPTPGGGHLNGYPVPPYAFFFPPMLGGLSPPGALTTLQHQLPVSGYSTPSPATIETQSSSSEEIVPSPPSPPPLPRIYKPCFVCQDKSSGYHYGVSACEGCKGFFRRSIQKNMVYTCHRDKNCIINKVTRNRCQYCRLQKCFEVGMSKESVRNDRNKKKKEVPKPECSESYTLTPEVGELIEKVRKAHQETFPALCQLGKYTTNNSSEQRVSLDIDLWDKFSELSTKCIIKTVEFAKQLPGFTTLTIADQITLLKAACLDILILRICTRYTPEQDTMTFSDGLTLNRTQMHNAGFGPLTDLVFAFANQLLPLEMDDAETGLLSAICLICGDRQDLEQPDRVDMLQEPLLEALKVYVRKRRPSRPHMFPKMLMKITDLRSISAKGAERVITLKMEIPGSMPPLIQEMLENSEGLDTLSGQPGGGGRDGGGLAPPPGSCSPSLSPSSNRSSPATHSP

As to `FC(F)(F)C(F)(F)C(F)(F)C(F)(F)C(F)(F)C(F)(F)CC1CO1` (stereo not given), the outcome in assay [1], in assay [2], in assay [3], in assay [4], in assay [5] and in assay [6] was inactive. Also, the result in assay [7], in assay [8], in [9], in assay [10], in [11] and in assay [12] was inactive. Besides, the result in [13], in assay [14], in [15], in assay [16] and in [17] was inactive.

On to `CCCCCC=O`, for which the call in [1], in [18], in assay [2], in assay [4], in assay [19] and in [10] was inactive. Moreover, the outcome in [20] and in [15] was inactive.

Take `Cc1ccc(S(=O)(=O)NCl)cc1`: the compound was classed as inactive in [1], in assay [2], in [4], in [5], in assay [20] and in assay [15]. In addition, the compound was called inactive in [16].

As to `CCCCCCOC(=O)c1ccccc1O`, the outcome in assay [1], in assay [2], in [3], in assay [4], in assay [19] and in assay [10] was inactive. Also, the outcome in assay [20], in [15] and in [16] was inactive. For the same compound, the AC50 was 48 µM (active) and 38.5 µM (active) in assay [6]; 24.5 µM (active) and 41.1 µM (active) in [7]; 38.1 µM (active) and 37.2 µM (active) in assay [8]; 37.6 µM (active) and 43.5 µM (active) in assay [9]; 38.6 µM (active) and 47 µM (active) in assay [11]; 35.3 µM (active) and 40.9 µM (active) in [14].

On to `c1ccc(B(c2ccccc2)c2ccccc2)cc1`, for which the compound was classed as inactive in [1], in assay [2], in assay [3], in [19] and in assay [20]. Moreover, the AC50 in assay [4] was 33.9 µM (active); in [15], 33.9 µM (active); in assay [16], 4.69 µM (active).
